Test systems include HCT-15 colon; HT29 colon; SNB-75 CNS; SNB-19 CNS; U251 CNS; PC-3 prostate; SK-MEL-5 melanoma; UACC-62 melanoma; LOX IMVI melanoma; SK-MEL-28 melanoma.
What all share (test): NCI-60 one-dose screen, 48 h (100 = growth as untreated, 0 = no growth, -100 = all killed)
Details in all cases: 10 µM unless noted

These results are taken from PubChem BioAssay (NCI).

SMILES strings stand for the structures. The panel holds about 83,000 compounds, 20% with a hit somewhere; the sample as a whole holds those more often.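 Negative percent growth values reflect cell death: -40 means 40% of the cells present at the start died, and -100 means all died.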 Values without a mark were called inactive. Calls of active or inactive are those of the source. Rule for the calls: active = growth percent below 10; inactive = the rest.

Take `Cc1cc(Cl)c2c(N(C)C)cccc2n1`: the growth in the assay on HCT-15 colon was 94.1%; in the assay on HT29 colon, 78%; with SNB-75 CNS it was 93.6%; in the assay with SNB-19 CNS, 105%; with U251 CNS, 105%; in the assay with PC-3 prostate, 119%. Besides, the growth was 101% in the assay with SK-MEL-5 melanoma, 105% in the assay on UACC-62 melanoma, 84.1% in the assay on LOX IMVI melanoma and 113% in the assay on SK-MEL-28 melanoma.

As for `COc1ccc(/C(=C\c2ccc3c(c2)OCO3)C(=O)Nc2nc3ccccc3s2)cc1OC`, the growth in the assay on HCT-15 colon is 90.1%; with HT29 colon, 90.3%; in the assay on SNB-75 CNS, 94.3%; with SNB-19 CNS, 101%; in the assay on U251 CNS, 97.9%; in the assay on PC-3 prostate it was 92.1%. The growth is 101% in the assay on SK-MEL-5 melanoma, 97.8% in the assay on UACC-62 melanoma, 102% with LOX IMVI melanoma and 106% in the assay with SK-MEL-28 melanoma.

Take `C/C(=N\Nc1cc(C)c2cc(C)ccc2n1)c1ccccn1`: the growth was -16.5% (active) in the assay on HCT-15 colon; -99.3% (active) with HT29 colon; 5.85% (active) in the assay with SNB-75 CNS; 20.6% in the assay with SNB-19 CNS; -100% (active) in the assay with U251 CNS; 15.2% with PC-3 prostate. Further, the growth in the assay with SK-MEL-5 melanoma is -98.9% (active); in the assay with UACC-62 melanoma, -54.4% (active); in the assay on LOX IMVI melanoma, -86.4% (active); in the assay with SK-MEL-28 melanoma, -93.3% (active).

On to `O=C(NC(Cc1cn(Cc2ccccc2)cn1)C(=O)O)OCC1c2ccccc2-c2ccccc21` (centres undefined), for which the growth in the assay on HCT-15 colon is 104%; in the assay on HT29 colon, 98.1%; with SNB-75 CNS, 92.3%; in the assay on SNB-19 CNS it was 109%; in the assay on U251 CNS, 101%; in the assay with PC-3 prostate it was 100%. In addition, the growth in the assay with SK-MEL-5 melanoma was 103%; in the assay on UACC-62 melanoma, 112%; in the assay on LOX IMVI melanoma it was 97.8%; in the assay with SK-MEL-28 melanoma, 104%.

Take `CC(C)=CCC/C(C)=C/CC/C(C)=C/CC/C(C)=C/CSC[C@H](NC(=O)CCCCCN1CCN(C)CC1)C(=O)NC1CCCCC1`: the growth in the assay with HCT-15 colon was 24%; with HT29 colon it was -39% (active); with SNB-75 CNS, 81.5%; with SNB-19 CNS, 85.6%; in the assay with U251 CNS, 55.2%; with PC-3 prostate, 64.4%. Also, the growth with SK-MEL-5 melanoma was 97.9%; with UACC-62 melanoma, 87.6%; in the assay on LOX IMVI melanoma it was 68.5%; in the assay on SK-MEL-28 melanoma, 5.53% (active).

`O=C(CI)Nc1ccc(O)c2ccccc12`: the growth is -10.1% (active) in the assay on HCT-15 colon; 0.99% (active) with HT29 colon; 54.2% with SNB-75 CNS; 46.1% in the assay with SNB-19 CNS; -28.4% (active) in the assay with U251 CNS; 43.3% in the assay on PC-3 prostate. Also, the growth is -47.7% (active) with SK-MEL-5 melanoma, -58.7% (active) in the assay with UACC-62 melanoma, -60.6% (active) in the assay with LOX IMVI melanoma and 41.5% in the assay with SK-MEL-28 melanoma.

`C/C(=N/NC(N)=S)C(=O)O`: the growth with HCT-15 colon was 82.9%; in the assay with HT29 colon it was 56.5%; in the assay on SNB-75 CNS, 95.3%; with SNB-19 CNS it was 98.4%; in the assay on U251 CNS, 73.9%; in the assay with PC-3 prostate, 72.8%. Also, the growth is 102% in the assay on SK-MEL-5 melanoma, 99.9% in the assay on UACC-62 melanoma, 74.9% in the assay with LOX IMVI melanoma and 103% in the assay on SK-MEL-28 melanoma.

Regarding `Nc1c(C(=O)Nc2cccc(Cl)c2)sc2ncc(Cl)cc12`, the growth was 80.7% with HCT-15 colon; 90.3% in the assay with HT29 colon; 59.6% with SNB-75 CNS; 105% in the assay with SNB-19 CNS; 10.6% with U251 CNS; 95.7% in the assay with PC-3 prostate. In addition, the growth in the assay with SK-MEL-5 melanoma is 94.3%; in the assay with UACC-62 melanoma it was 95.5%; in the assay with LOX IMVI melanoma it was 44.8%; in the assay on SK-MEL-28 melanoma it was 91.7%.

On to `CC(CNc1nc(Nc2ccc(Cl)c(Cl)c2)nc(C(Cl)(Cl)Cl)n1)N(C)C` (centres undefined), for which the growth with HCT-15 colon is -27.7% (active); in the assay with HT29 colon it was -76.3% (active); in the assay on SNB-75 CNS it was -18.9% (active); in the assay with SNB-19 CNS, -1.09% (active); with U251 CNS, -82.6% (active); in the assay with PC-3 prostate, -40.3% (active). Further, the growth in the assay on SK-MEL-5 melanoma is -56.9% (active); in the assay with UACC-62 melanoma it was -4.78% (active); with LOX IMVI melanoma, -57.2% (active).

Take `COc1ccc(C(=O)/C=C/c2cc(-c3cc(OC)c(OC)c(OC)c3)n[nH]2)cc1OC`: the growth is -16.4% (active) with HCT-15 colon; -71% (active) with HT29 colon; 33.2% in the assay on SNB-75 CNS; 35.2% in the assay with SNB-19 CNS; -85.5% (active) with U251 CNS; 20.3% with PC-3 prostate. In addition, the growth in the assay with SK-MEL-5 melanoma is 12.3%; in the assay on UACC-62 melanoma, 34.1%; in the assay with LOX IMVI melanoma it was -96.3% (active); in the assay with SK-MEL-28 melanoma, -60.6% (active).

On to `COc1ccc(-c2n/c(=C\c3c(O)[nH]c4ccc(OC)cc34)cc3c2=Nc2ccccc2-3)cc1`, for which the growth is 0.939% (active) in the assay with HCT-15 colon; -47.4% (active) in the assay with HT29 colon; 30.4% with SNB-75 CNS; 38.4% with SNB-19 CNS; -79.3% (active) in the assay with U251 CNS; 75.8% in the assay on PC-3 prostate. Moreover, the growth with SK-MEL-5 melanoma is 18.5%; with UACC-62 melanoma it was -56.4% (active); in the assay with LOX IMVI melanoma, 27.4%; in the assay with SK-MEL-28 melanoma, -89.9% (active).

Regarding `Cc1cc(C=O)c(C)c2c1[nH]c1ccccc12`, the growth in the assay on HCT-15 colon is 99.8%; with HT29 colon, 93.2%; in the assay on SNB-75 CNS, 78.7%; with SNB-19 CNS, 94.6%; with U251 CNS, 94.1%; with PC-3 prostate, 92.5%. Also, the growth is 112% in the assay with SK-MEL-5 melanoma, 57.3% with UACC-62 melanoma, 81.5% with LOX IMVI melanoma and 110% in the assay with SK-MEL-28 melanoma.

Consider `C/C(=N\Nc1cc(C)c2ccccc2n1)c1ccccn1`, for which the growth with HCT-15 colon was 21%; with HT29 colon, -90.8% (active); in the assay on SNB-75 CNS, 31.5%; in the assay on SNB-19 CNS it was 19.9%; in the assay with U251 CNS it was -86.5% (active); in the assay on PC-3 prostate, 15.9%. Also, the growth in the assay with SK-MEL-5 melanoma was -72.1% (active); in the assay on UACC-62 melanoma, -52% (active); in the assay with LOX IMVI melanoma, -78.5% (active); in the assay with SK-MEL-28 melanoma, -93.7% (active).
